# Source: PubChem BioAssay (NCI)
# The panel holds about 79,000 compounds, 15% with a hit somewhere; the sample as a whole holds those more often. A number with no mark means an inactive call. The source made the active and inactive calls. No stated cut-off is given here; in the data, active means growth inhibition above about 70%; inactive means the rest.
# Columns and labels:
# [1] = NCI Yeast Anticancer Drug Screen. Data for the rad50 strain (AID 155);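 further: 0% = growth of vehicle-only cultures of the same strain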; conditions: S. cerevisiae rad50 strain growth inhibition, stronger effect = higher value
# In short: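 Yeast carrying a defined DNA repair defect were exposed to test compounds, and growth was compared with vehicle-treated controls to give percent inhibition.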
# [2] = NCI Yeast Anticancer Drug Screen. Data for the mec2-1 strain (AID 157); conditions: S. cerevisiae mec2-1 strain, stronger effect = higher value
# In short: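 Each compound was tested on mec2-1 yeast, a strain altered in DNA damage repair or cell cycle control. Growth inhibition is reported relative to vehicle.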
# [3] = NCI Yeast Anticancer Drug Screen. Data for the sgs1 mgt1 strain (AID 161);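 further: 0% = growth of cultures given vehicle only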; conditions: S. cerevisiae sgs1 mgt1 strain, stronger effect = higher value
# In short: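 Test agents were incubated with a DNA-repair-mutant yeast strain. Growth was then read and compared against vehicle-treated controls.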
# [4] = NCI Yeast Anticancer Drug Screen. Data for the cln2 rad14 strain (AID 165);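 further: 0% = growth equal to vehicle treated cultures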; conditions: S. cerevisiae cln2 rad14 strain, stronger effect = higher value
# In short: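 Test compounds were added to cln2 rad14 yeast cultures; inhibition of growth was then determined by comparison with vehicle treatment.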
# [5] = NCI Yeast Anticancer Drug Screen. Data for the bub3 strain (AID 167); conditions: S. cerevisiae bub3 mutant strain, stronger effect = higher value
# In short: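 Compounds were applied to a genetically altered yeast strain carrying a cell-cycle control defect. Growth inhibition was scored against vehicle-treated controls.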
# [6] = NCI Yeast Anticancer Drug Screen. Data for the mlh1 rad18 strain (AID 175); conditions: S. cerevisiae mlh1 rad18 strain growth inhibition, stronger effect = higher value
# In short: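 Inhibition values reflect reduced growth of mutant yeast versus vehicle-treated controls following compound exposure; the mutations affect DNA damage repair.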
# [7] = at 5.0 µM (retest, dose inferred, filed as 0.5)
# [8] = at 50.0 µM (retest, dose inferred, filed as 5.0)
SMILES,"growth inhibition [1, 7]","growth inhibition [1, 8]",growth inhibition ([1]; at 50.0 µM),"growth inhibition [2, 7]","growth inhibition [2, 8]",growth inhibition ([2]; at 50.0 µM),"growth inhibition [3, 7]","growth inhibition [3, 8]",growth inhibition ([3]; at 50.0 µM),"growth inhibition [4, 7]","growth inhibition [4, 8]",growth inhibition ([4]; at 50.0 µM),"growth inhibition [5, 7]","growth inhibition [5, 8]",growth inhibition ([5]; at 50.0 µM),"growth inhibition [6, 7]","growth inhibition [6, 8]",growth inhibition ([6]; at 50.0 µM)
COc1cc(C2CC(=O)c3ccccc3O2)ccc1O (configuration not stated),0%,98% (active),89% (active),10%,99% (active),92.7% (active),17%,98% (active),92.2% (active),-16%,97% (active),88.7% (active),26%,97% (active),90.7% (active),15%,98% (active),89.5% (active)
O=C(O)C1C(c2ccccc2)=C1c1ccccc1,-7%,22%,73.8% (active),0%,7%,56.4%,10%,41%,59.6%,-44%,-3%,57.8%,-22%,7%,39.2%,-12%,12%,46.5%
Clc1ncccc1-n1cccc1/C=N\N=C/c1cccn1-c1cccnc1Cl,5%,98% (active),7.25%,5%,98% (active),6.3%,8%,94% (active),-10.6%,4%,93% (active),30.4%,6%,97% (active),-4.95%,,,
O=[N+]([O-])c1ccc2c(c1)/C(=C/c1ccc(O)cc1)c1ccccc1-2,9%,86% (active),88.3% (active),1%,82% (active),88.8% (active),2%,82% (active),91.3% (active),-2%,84% (active),86.8% (active),-2%,85% (active),88.6% (active),6%,83% (active),88.8% (active)
O=C(Nc1ccc(-c2cn3ccccc3n2)cc1)c1cc(Br)ccc1O,4%,15%,-21.6%,5%,7%,-28.6%,12%,9%,-13.8%,33%,-9%,39.9%,5%,6%,-24.4%,5%,13%,-29.8%
[O-]c1c2cc(-[n+]3c(-c4ccccc4)cc(-c4ccccc4)cc3-c3ccccc3)cc1CO[C@@H](c1ccccc1)[C@H](c1ccccc1)OCCOCCO[C@@H](c1ccccc1)[C@H](c1ccccc1)OC2,97% (active),95% (active),87.5% (active),98% (active),95% (active),91.4% (active),98% (active),97% (active),88.4% (active),95% (active),97% (active),88.6% (active),97% (active),72% (active),89% (active),,,
OC(Cn1cncn1)(Cn1cncn1)c1ccc(Cl)cc1Cl,66%,65%,62.6%,62%,59%,54.5%,38%,65%,63.2%,71% (active),77% (active),60.8%,65%,74% (active),56.7%,,,
CCCC#CCCOC(=O)c1cc([N+](=O)[O-])cc([N+](=O)[O-])c1,3%,97% (active),99.2% (active),5%,99% (active),98.5% (active),12%,99% (active),99.5% (active),-7%,76% (active),98.9% (active),-11%,96% (active),99.4% (active),5%,98% (active),98.5% (active)
O=C1/C(=C/c2cccc([N+](=O)[O-])c2)Sc2scc(-c3ccc([N+](=O)[O-])cc3)[n+]21,7%,97% (active),85.2% (active),-3%,98% (active),62%,6%,97% (active),94.9% (active),-15%,97% (active),59.1%,-18%,98% (active),93.1% (active),11%,97% (active),93.8% (active)
CCC(=O)NC1=CCC(C(C)(C)C)CC1 (configuration not stated),2%,-4%,10.2%,1%,4%,-5.55%,1%,4%,-0.5%,4%,-4%,7.9%,9%,18%,42.5%,0%,-1%,-5.45%
CCOc1ccc(/C=N\NC(=O)c2ccco2)cc1OCC,-6%,4%,59.8%,-3%,-2%,94% (active),-3%,11%,47.7%,-23%,-22%,67%,-11%,-22%,92.6% (active),-2%,-12%,44.6%
COc1ccc(CNC(C#N)c2ccccc2)cc1OC (configuration not stated),7%,-2%,99% (active),2%,-3%,99.7% (active),3%,-2%,99.7% (active),5%,-3%,99.5% (active),1%,-4%,99.6% (active),,,
Cn1c(CCC2(C)Cc3ccccc3C(=O)O2)cc2ccccc2c1=O (configuration not stated),3%,31%,55.2%,-6%,48%,69.7%,0%,79% (active),73.9% (active),-11%,27%,28.4%,-27%,86% (active),75.3% (active),,,
COc1ccc(/C=C/c2ccc3ccccc3n2)cc1OC,3%,97% (active),93.8% (active),8%,98% (active),97% (active),3%,93% (active),97.5% (active),1%,96% (active),83.6% (active),10%,98% (active),95.3% (active),-1%,97% (active),95.7% (active)
CCCCC1(C(O)CC)Sc2ccccc2N1C (configuration not stated),-7%,24%,31.8%,2%,82% (active),41.5%,-2%,83% (active),50.6%,1%,36%,65.9%,-14%,67%,61.6%,,,
O=C(NNc1ccccc1)c1cccc([N+](=O)[O-])c1,23%,98% (active),98.2% (active),31%,99% (active),98.5% (active),39%,99% (active),98.8% (active),28%,98% (active),93.7% (active),29%,99% (active),99.4% (active),29%,98% (active),98.8% (active)
CCCCCCCC(=O)O[C@H]1[C@H]2[C@@H](CC1(C)C)C(=O)[C@]13O[C@H]1C(=O)[C@]1(CO1)[C@]23C,48%,98% (active),91% (active),47%,98% (active),92.8% (active),65%,98% (active),92.7% (active),80% (active),98% (active),90.8% (active),83% (active),97% (active),90.4% (active),73% (active),97% (active),91.5% (active)
Clc1nc2cc3nc(Cl)c(Cl)nc3cc2nc1Cl,18%,71% (active),21.2%,24%,93% (active),16.3%,14%,24%,36.4%,26%,23%,30.1%,17%,30%,15.6%,,,
COC(=O)c1ccc(OCCC(=O)CCl)cc1,0%,56%,99.5% (active),1%,52%,99.8% (active),3%,55%,99.7% (active),4%,31%,69.1%,11%,67%,99.6% (active),2%,72% (active),97.8% (active)
Nc1nnc(CCC(=O)Nc2ccccc2Cl)o1,-2%,-5%,-1.3%,0%,4%,79.5% (active),-6%,-2%,98.5% (active),7%,9%,98.2% (active),1%,2%,98.8% (active),-5%,2%,98.5% (active)
COc1cc2c(cc1OC(C)=O)C(=O)C(Br)(Br)CCC2,66%,99% (active),62.5%,32%,99% (active),98.5% (active),88% (active),99% (active),65.1%,13%,98% (active),94.2% (active),10%,47%,99% (active),49%,99% (active),98.5% (active)
